Screening data deposited in PubChem by National Center for Advancing Translational Sciences (NCATS).
This is a sample that favours compounds with a hit; in the whole collection about 3.6% have one here.
A549 viability – kills or reduces viability of A549 cells in Nrf2 counter-screen; AID 504648; Potency, µM (titrated, usually from 46 µM), most hits filed as inhibitors; A549 ARE-Fluc cells, CellTiter-Fluor viability, 18-24 h; hit rate 0.16% among 390,000
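Cytotoxicity counterscreen: CellTiter-Fluor fluorescence was measured in A549 ARE_Fluc cells after 18-24 h of compound exposure in a concentration series. The subsequent BugLite luminescent read reports ARE-luciferase activity.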
Nrf2 ARE act – Nrf2 pathway activation. AREc32 ARE-luciferase reporter (MCF7-derived line), luminescence, 24 h. Potency, µM (top dose mostly 46.1 µM), usual class: activators. hit rate 0.31% among 410,000; also: nearly all actives have a fitted effect of over 65% in size
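ARE-driven firefly luciferase activity in AREc32 cells measured after a 24 hr compound exposure at 37 deg C, using Steady-Glo reagent and a 30 min room-temperature hold.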
TGFb inhibitor – TGF-b pathway inhibition. HepG2 CAGA-GFP TGF-b/SMAD3 reporter, GFP fluorescence, 18 h; TGF-beta stimulated, 500 pg/mL final. Potency, µM (series often up to 46.1 µM), usual class: inhibitors. hit rate 1.2% among 410,000. AID 588855; also: nearly all actives have a fitted effect of over 65% in size
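Using HEPG2 CAGA-GFP reporter cells at 1000 cells/well, we pinned test compounds, stimulated with recombinant TGF-beta (500 pg/mL final) and measured total well GFP after 18 h.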
Nrf2 block – Nrf2 pathway inhibition. A549 ARE-Fluc reporter, luciferase luminescence, 18-24 h. Potency, µM (titrated, usually from 46 µM), usual class: inhibitors. hit rate 2.1% among 360,000; also: nearly all actives have a fitted effect of over 60% in size
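Two sequential reads on A549 ARE_Fluc cells exposed to compound for 18-24 h: a CellTiter-Fluor fluorescence read for viability, then a luciferase luminescence read for Nrf2/ARE activity.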
HepG2 viability – kills HepG2 cells in TGF-b inhibitor counter-screen; hit rate 0.76% among 410,000; HepG2 CAGA-GFP viability, ATP luminescence, 18 h; Potency, µM (series often up to 46.1 µM), actives largely listed as cytotoxic
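HepG2 CAGA-GFP cells (1000/well, DMEM with 1% FBS) received compound, then TGF-beta at 500 pg/mL final, and were incubated 18 hours at 37 degrees C. Viability was read by CellTiter-Glo luminescence. Media-only wells were set as complete cell-killing and DMSO as no toxicity.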
Large screens that a line does not name were inactive. Calls follow the shape of the dose curve; as a rule, active = well fitted curve in the direction sought with a large enough effect; inconclusive = small, poorly fitted or top-dose-only effect, or another doubt; inactive = no such curve, though single readings can be large; an effect the other way counts as inactive or inconclusive.

O=C1C(=O)N(c2ccccn2)C(c2ccc(F)cc2)/C1=C(/O)c1ccc(Br)cc1 (configuration not stated)	Nrf2 block 8.2µM
Cc1ccc(-c2nnc(Nc3ccc(O)cc3)c3ccccc23)cc1S(=O)(=O)N1CCN(C)CC1	TGFb inhibitor 10µM
CC1(Cc2ccc(F)cc2)C(=O)Nc2ccc(-c3cccnc3)cc21 (configuration not stated)	none (no result: A549 viability, Nrf2 block)
O=C(Nc1ccc(CN2CCOCC2)cc1)c1ccc(F)cc1	Nrf2 block inconclusive
CC(C)=CCOc1ccc([C@@H]2COc3c(ccc4c3C=CC(C)(C)O4)C2)c(O)c1	TGFb inhibitor 13µM, Nrf2 block inconclusive, HepG2 viability 14µM
CCOc1ccc(CNc2ccc3c(c2)ncn3C(C)(C)C)cc1	TGFb inhibitor inconclusive, Nrf2 block inconclusive
N#Cc1c(NC(=O)c2cc(-n3cnnc3)ccc2Cl)sc2c1CCCC2	Nrf2 block 23µM
CN(C)c1ccc(/C=C(\C#N)C(=O)OCC(=O)N(C)C2CCS(=O)(=O)C2)cc1 (configuration not stated)	TGFb inhibitor inconclusive
COc1cccc(C2CC(=O)Nc3cc4c(cc32)CCC4)c1 (configuration not stated)	Nrf2 block inconclusive
CC(=O)Nc1ccc(C2=NNC(=Nc3cccc(S(=O)(=O)N(C)C)c3)SC2)cc1	TGFb inhibitor 10µM, Nrf2 block inconclusive
O=C(NCCc1cccs1)C12CN(Cc3ccccc3)CC1C(c1cccc([N+](=O)[O-])c1)=NO2 (configuration not stated)	none
COc1ccc(CCNS(=O)(=O)c2ccc(N3CCCC3=O)cc2)cc1	Nrf2 block 26µM
CC(=O)Nc1ccc(S(=O)(=O)NC2(C(F)(F)F)C(=O)Nc3c2c(=O)[nH]c(=O)n3Cc2cccnc2)cc1 (configuration not stated)	Nrf2 block inconclusive, HepG2 viability 2.8µM
COc1ccc(CCN(C)C(=O)c2cc(S(=O)(=O)NCc3ccccc3)ccc2C)cc1OC	Nrf2 block 16.4µM
COc1cccc(NC(=S)NC(Cc2ccccc2)c2ccccc2)c1 (configuration not stated)	TGFb inhibitor 22µM (no result: A549 viability, Nrf2 block)
Cc1ccc2c(c1)nnn2C1CCN(S(=O)(=O)c2ccc(C(=O)O)cc2)CC1	none
Cc1ccc(O)c(N=Cc2cccs2)c1	none
O=C1CC(c2cccc([N+](=O)[O-])c2)c2cc3c(cc2N1)CCC3 (configuration not stated)	A549 viability inconclusive, TGFb inhibitor inconclusive, Nrf2 block 15µM
O=C(Nc1nc2c(s1)CCCC2)c1cccs1	Nrf2 block inconclusive, HepG2 viability 10µM
COc1ccc2c(c1)c(/C=C/c1cc[n+](C)cc1)cn2C	Nrf2 block 12µM
CN1CCN(CCCNC(=O)c2ccc(/C=C3\Sc4ccccc4N(Cc4ccc(F)cc4)C3=O)cc2)CC1	TGFb inhibitor inconclusive
Cn1cccc1Cc1nnc(SCC(=O)NCc2ccco2)n1-c1ccc(F)cc1	A549 viability inconclusive, Nrf2 block inconclusive
Cc1ccc(C2Nc3cccc4cccc(c34)N2)s1	A549 viability inconclusive
CC(=O)N1CCC(C(=O)N2CCN(S(=O)(=O)c3ccc(Cl)s3)CC2)CC1	HepG2 viability 14µM
O=C(CCN1C(=O)/C(=C\c2ccccc2F)SC1=S)N1CCOCC1	none (no result: A549 viability, Nrf2 block)
COc1cc2c(NC3CCN(C)CC3)nc(N3CCCN(C)CC3)nc2cc1OCC1CCCNC1 (configuration not stated)	none (no result: A549 viability, Nrf2 ARE act, Nrf2 block)
O=C(O)c1ccccc1-c1c2cc(I)c(=O)c(I)c-2oc2c(I)c(O)c(I)cc12	A549 viability 9.2µM
Cc1ccc(Cn2ccnc2SCC(=O)Nc2nc3ccccc3s2)cc1	TGFb inhibitor 11µM (no result: Nrf2 block)
Cc1cccc(NC(=O)c2ccc([N+](=O)[O-])s2)c1C	TGFb inhibitor 11µM, HepG2 viability 14µM
COc1ccc(C(=O)Nc2ccc(S(=O)(=O)N(C)c3ccccc3)cc2)cc1	TGFb inhibitor inconclusive, Nrf2 block 21µM
Cc1cc(Cl)nc2ccccc12	none (no result: A549 viability, Nrf2 ARE act, Nrf2 block)
Cc1ccc(F)cc1NC(=O)/C=C/c1ccc(S(=O)(=O)N2CCOCC2)cc1	Nrf2 block 16µM
CCCCNS(=O)(=O)c1ccc(NC(=O)C2c3ccccc3Oc3ccccc32)cc1	TGFb inhibitor inconclusive, Nrf2 block inconclusive, HepG2 viability 10µM
COc1ccc(N=C2C(=Nc3ccc(OC)cc3)N(c3ccc(OC)cc3)C(=S)N2c2ccccc2)cc1	none
Cc1cccc(-c2c3c(=O)n(C)c(=O)n(C)c3cn2C(C)(C)C)c1	none
CCOC(=O)c1ccc(N2N=C(C)/C(=C/C=C/c3ccco3)C2=O)cc1	none
O=[N+]([O-])c1cccc(-c2nc(-c3ccccc3)no2)c1	Nrf2 ARE act 4µM, Nrf2 block inconclusive
O=C(O)c1ccc(NCc2cccnc2)cc1	HepG2 viability 4µM
COc1ccc(C(=O)C2CCCN(C(=O)c3cccnc3OC)C2)cc1F (configuration not stated)	none
CCOc1ccc(NC(=O)Cn2c(=O)n(Cc3ccccc3)c(=O)c3c4c(sc32)CN(C(C)=O)CC4)cc1	none
CCn1c(=O)sc2cc(NS(=O)(=O)c3ccc(C)cc3)ccc21	Nrf2 block 18.4µM
O=C(Nc1ccccc1)c1ccc(S(=O)(=O)NCc2cccnc2)cc1	Nrf2 block 13µM
O=C(O)c1cccc(S(=O)(=O)N(Cc2ccccc2)c2ccccc2Cl)c1	none
COc1ccc(CCCc2nnc(SCC(=O)Nc3ncc(C)s3)o2)cc1	none
CCc1ccc(OCC(=O)Nc2ccc(Cl)c(-c3nc4cc(C)cc(C)c4o3)c2)cc1	none
CC(=O)C1=C(O)C(=O)N(Cc2ccco2)C1c1ccc(F)cc1 (configuration not stated)	none
Oc1ccc(COc2ccccc2Cl)c2cccnc12	Nrf2 block 18µM (no result: Nrf2 ARE act, TGFb inhibitor, HepG2 viability)
Cc1ccc(Nc2cc(C)nc3nc(Cc4ccc(Cl)cc4)nn23)cc1	TGFb inhibitor 3.98µM, Nrf2 block inconclusive
CN(C(=O)c1cc(COc2c(F)cccc2F)on1)C1CCOC1 (configuration not stated)	Nrf2 block inconclusive
Cc1cc(C)c(Nc2ncnc3c2cnn3C)c(C)c1	none (no result: Nrf2 block)
CSC(=NCc1ccco1)NC#N	none
